Shiga inhibitor: Shiga toxin inhibition | Vero cells, Shiga toxin protein synthesis inhibition reporter | inhibition, % at 38.7 µM | 290,000 compounds, 9.2% hits | AID 2315; in the data active means inhibition mostly above about 28%, no sharp cut-off; inactive means mostly below about 43%
Pf growth 96h: inhibits malaria parasite growth, 96 h; P. falciparum luciferase reporter growth, 96 h; Potency, µM (titrated, usually from 28.7 µM), hits mostly inhibitors; 320,000 compounds, 6.9% hits; AID 504834
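Erythrocytes infected with luciferase-expressing P. falciparum were dispensed at 2% hematocrit and 0.05% parasitemia (final), then incubated with compounds 96 hours at 37 C in 5% CO2. Luminescence after detection reagent addition reported growth.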
Pf growth 48h: inhibits P. falciparum growth in the first generation, 48 h. P. falciparum luciferase growth in erythrocytes, 48 h. Potency, µM (titrated, usually from 28.7 µM), usual class: inhibitors. AID 504832. 310,000 compounds, 5.9% hits
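A one-generation exposure of luciferase-tagged malaria parasites in RPMI 1640/Albumax erythrocyte culture, 37 C and 5% CO2. Inhibition is inferred from decreased luminescence after adding detection reagent.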
NS1 function inh: blocks influenza NS1 protein function; Potency, µM (doses to about 46.1 µM); 270,000 compounds, 0.4% hits; AID 2326; calls by dose curve; further: actives are rising curves; nearly all actives have a fitted effect of over 50% in size
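Compounds were scored for reversing the slow growth caused by influenza A NS1 in S. cerevisiae, measured by optical density at 600 nm. Assay medium contained 2% galactose at pH 6.0; NS1-free yeast of the same strain were the positive control.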
Cycloheximide cs: affects cycloheximide protein synthesis inhibition readout, counter-screen; cell reporter, cycloheximide protein synthesis inhibition counterscreen; max response, %; AID 2314; 300,000 compounds, 12% hits; in the data active means max response mostly above about 13%, no sharp cut-off; inactive means mostly below about 14%; further: read at 38.3 µM for the half of the compounds with a filed dose
Each line names hits and unclear results; the compound was inactive in the other large screens; ! = not confirmed by another sample. The list is not random: actives were taken first. Their share in the collection is about 21%. Unless noted, the call rests on the fitted dose curve; in most records, active means well fitted inhibition curve with a large enough effect; inconclusive means small, poorly fitted or top-dose-only effect, or another doubt; inactive means no such curve, though single readings can be large or run the other way.

Cc1ccc(S(=O)(=O)NC(=O)c2ccc(Br)o2)cc1	none
COc1ccc(-c2[nH]ncc2CN(C)Cc2ccccn2)c(OC)c1	Pf growth 96h 13.1µM
COc1ccc(N=C/C=C2\C=C(c3ccccc3)OC(C)(C)O2)cc1	Pf growth 96h inconclusive, Pf growth 48h inconclusive, Cycloheximide cs 17
CN(c1ccc(C(=O)NC2CC2)cc1)S(=O)(=O)c1ccccc1	Pf growth 48h 4.65µM (no result: Pf growth 96h)
COc1ccc(N=C2SC(CC(=O)Nc3ccccc3)C(=O)N2CC2CCCO2)cc1 (stereo unspecified)	Pf growth 96h inconclusive, Pf growth 48h 12µM
Cn1cc(C(=O)N2CCN(c3cccc(Cl)c3)CC2)c(=O)c2cc(S(=O)(=O)N3CCOCC3)ccc21	Pf growth 96h 12µM
COc1cc(/C=N/Nc2nc(Nc3ccccc3)nc(-n3nc(C)cc3C)n2)cc(OC)c1OC	Shiga inhibitor 45.3, Pf growth 48h 3.29µM, Cycloheximide cs 17.5
O=C(CSc1cn(CCNC(=O)c2cccs2)c2ccccc12)NC1CCCCC1	Pf growth 96h inconclusive, Pf growth 48h inconclusive
O=C(Nc1ccc(Cc2ccncc2)cc1)c1cc([N+](=O)[O-])ccc1N1CCOCC1	Pf growth 48h inconclusive
O=S(=O)(/N=C(/Nc1cc(N2CCOCC2)ncn1)c1ccc(F)cc1)c1ccccc1	none (no result: Pf growth 96h)
O=C(CSCc1cccc(F)c1)N1CCN(c2ccccc2)CC1	Shiga inhibitor 83.1, Pf growth 96h inconclusive, Cycloheximide cs 40.6
CC(CCc1ccccc1)NC(=O)COc1ccc(S(=O)(=O)N2CCOCC2)cc1[N+](=O)[O-] (stereo unspecified)	Pf growth 96h inconclusive, Pf growth 48h inconclusive
O=C(CN1CCN(C(=O)N2CCOCC2)CC1)Nc1ccc(Br)cc1	Pf growth 96h inconclusive
Brc1ccccc1-c1nnc(-c2cccnc2)o1	Shiga inhibitor 49, Cycloheximide cs 30
Cc1oc(C(=O)O)cc1COc1ccc2c(C)cc(=O)oc2c1	Pf growth 96h 2.1µM
CC(=O)Nc1ccc(S(=O)(=O)N2CCC3(CC2)OCCO3)cc1	Pf growth 96h 9.28µM
CCN(CC)CCn1c(SCC(=O)Nc2ccc3c(c2)CCC3)nc2ccccc2c1=O	Pf growth 48h inconclusive (no result: Shiga inhibitor, NS1 function inh, Cycloheximide cs)
Cc1cc(=O)oc2cc(OCC(=O)N3CCC(O)CC3)c(Cl)cc12	Pf growth 96h inconclusive
COc1ccc(C)cc1S(=O)(=O)N(CC(=O)NCc1ccc(Cl)cc1)Cc1ccccc1	Pf growth 96h 11.7µM (no result: Pf growth 48h)
CCOC(=O)c1nccnc1C(=O)Nc1ccc(C(F)(F)F)cc1	none (no result: NS1 function inh)
CCSc1nsc(NC(=O)Nc2ccccc2F)n1	Shiga inhibitor 30, Pf growth 96h inconclusive, Cycloheximide cs 33
COc1ccc(-n2c3c(cc(C(=O)NCC(=O)c4ccccc4)c2=O)C(=O)CC(C)(C)C3)cc1	none
C#CC(C)OC(=O)Nc1cccc(Cl)c1 (stereo unspecified)	Shiga inhibitor 41, Cycloheximide cs 32 (no result: Pf growth 96h, Pf growth 48h, NS1 function inh)
COc1cc(OC)c2ccc(=O)oc2c1C(CC(=O)N1CCCC1)c1ccc(N(C)C)cc1 (stereo unspecified)	Pf growth 96h inconclusive, Pf growth 48h inconclusive, Cycloheximide cs 22!
COc1ccc(-n2nc(C(=O)NCC(=O)N3CCC4(CC3)OCCO4)c3ccccc3c2=O)cc1	none
O=C(NC1CCCCC1)c1ccc2c(c1)OCCO2	Shiga inhibitor 42, Pf growth 96h inconclusive, Cycloheximide cs 21
COC(=O)c1cc2sc(Cl)cc2n1CC(=O)N1CCCc2ccccc21	Pf growth 48h 10.4µM
NC(=[SH+])N=N/C=C1/C=CC=CN1.O=S(=O)(O)O.[Fe]	none (no result: Shiga inhibitor, Pf growth 96h, Pf growth 48h, Cycloheximide cs)
Brc1ccc(-c2nnc(-c3ccccc3Br)o2)cc1	Shiga inhibitor 93, Cycloheximide cs 82
COc1ccc(C(=O)N/C(=C/c2cccs2)C(=O)NN)cc1OC	none
O=C(OCc1nnn(Cc2ccccc2)c1-c1c(COC(=O)c2ccccc2)nnn1Cc1ccccc1)c1ccccc1	Pf growth 96h 1.9µM, Pf growth 48h 3.3µM
Cc1cccc(CNC(=O)C(C)n2nc(C)c3c(C)n(-c4ccccc4)nc3c2=O)c1 (stereo unspecified)	Pf growth 96h 10µM, Pf growth 48h inconclusive
Cc1c(N=NC2=C(O)CC(C)(C)CC2=O)c(=O)n(-c2ccccc2)n1C	Pf growth 96h 2.1µM
CCOP(=O)(OCC)C(NC(=O)Nc1ccc(C)cc1)C(N)=O (stereo unspecified)	none
CCn1c(SC2CCOC2=O)nnc1-c1ccc(Cl)cc1 (stereo unspecified)	none
CCOc1ccc(/C(O)=C2/C(=O)C(=O)N(CCOCCO)C2c2ccccc2)cc1 (stereo unspecified)	Cycloheximide cs 18
NC(=S)N/N=C/c1ccc(-c2ccc(SC(F)F)cc2)o1	Shiga inhibitor 41, Pf growth 96h inconclusive, Pf growth 48h inconclusive, Cycloheximide cs 38
c1ccc2c3nnc4n(c-3nc2c1)CCCS4	Cycloheximide cs 30.0 (no result: Pf growth 96h)
CCCCCCCCC[n+]1cccc2c3ccccc3ccc21	Pf growth 48h 0.17µM
CO[C@H]1C[C@@H]2CC[C@@H](C)[C@@](O)(O2)C(=O)C(=O)N2CCCC[C@H]2C(=O)O[C@H]([C@H](C)C[C@@H]2CC[C@@H](OCCO)[C@H](OC)C2)CC(=O)[C@H](C)/C=C(\C)[C@@H](O)[C@@H](OC)C(=O)[C@H](C)C[C@H](C)/C=C/C=C/C=C/1C	Pf growth 96h 2.1µM, Pf growth 48h 1.5µM (no result: Shiga inhibitor, NS1 function inh, Cycloheximide cs)
Cc1ccc(CNC(=O)CCSCc2cccc(F)c2)cc1	none
O=[N+]([O-])c1cc(C(F)(F)F)cc([N+](=O)[O-])c1NCCCNc1ccc([N+](=O)[O-])c2cccnc12	Pf growth 96h 4.15µM, Pf growth 48h inconclusive
CN1CC2([N+](=O)[O-])CC=C(OCCO)C([N+](=O)[O-])(C1)C2 (stereo unspecified)	none
O=C(COC(=O)CNC(=O)c1ccco1)NCc1ccc(F)cc1	none
CCC(=O)NNC(=O)CCC(=O)Nc1ccccc1	none
Cc1c(C)c2c(OCC(=O)N[C@@H](Cc3ccccc3)C(=O)O)cc3c(c2oc1=O)CCC(C)(C)O3	Pf growth 96h inconclusive, Pf growth 48h inconclusive
CCOC(=O)c1oc2cccc(O)c2c1CN1CCOCC1	none
Cc1cccc(CSCc2ccc(C(=O)NC3CCCC3)o2)c1	none (no result: NS1 function inh)
O=C(Nc1ccccc1Cl)ON=C1c2ccccc2-c2ccccc21	Shiga inhibitor 45, Cycloheximide cs 23
Fc1ccc2nc3n(c2c1F)CCCCCC3	none
O=C1c2ccccc2-c2nnc(-c3ccc(O)cc3)cc21	Cycloheximide cs 20
C=CCN1C(=O)C(Cc2ccc(OC)cc2)S/C1=N/N=C/c1ccco1 (stereo unspecified)	Pf growth 96h inconclusive, Pf growth 48h 9.28µM
CC(Sc1nnc2ccccn12)C(=O)Nc1ccc2c(c1)OCCO2 (stereo unspecified)	Shiga inhibitor 85.0, Cycloheximide cs 21.4 (no result: NS1 function inh)
COc1ccc(-c2cc(CS(=O)(=O)c3ccccc3)on2)cc1	Shiga inhibitor 68, Cycloheximide cs 41
COC(=O)c1ccc(CNC(=O)CCNC(=O)c2ccco2)cc1	none (no result: Shiga inhibitor, NS1 function inh, Cycloheximide cs)
O=C(O)c1cccc(NC(=S)NC(=O)c2ccc3ccccc3c2)c1	Shiga inhibitor 71, Pf growth 96h inconclusive, Cycloheximide cs 42
COc1ccc(CCNC(=O)C2CCC(=O)N(CCc3ccc(OC)cc3)C2)cc1 (stereo unspecified)	none
CS(=O)(=O)Nc1ccc(C(=O)Nc2ccc3ccccc3c2)cc1	Cycloheximide cs 35.0 (no result: Shiga inhibitor)
Cc1ccc(Cn2nnc3c(=O)n(Cc4cccc(C)c4)cnc32)cc1	Pf growth 48h inconclusive
O=c1cnc(-c2ccc(Cl)cc2)cn1O	none (no result: NS1 function inh)
CC(C)Cn1c(CCCNC(=O)c2ccco2)nc2ccccc21	none
COC(=O)c1c(C)[nH]c(C(=O)C(C)Sc2nnc(-c3cc(OC)c(OC)c(OC)c3)o2)c1C (stereo unspecified)	none
O=C(O)c1ccccc1-c1ccccc1C(=O)Nc1ccc2c(c1)Cc1cc(F)ccc1-2	none (no result: Shiga inhibitor, Pf growth 96h, Pf growth 48h, Cycloheximide cs)
CC(C)C1=Nc2cccc3cccc(c23)N1	Pf growth 48h inconclusive

Source: PubChem BioAssay (National Center for Advancing Translational Sciences (NCATS))
